From PubChem BioAssay (NCATS)
Inconclusive results are not listed. Calls of active or inactive are those of the source. The call rests on the fitted dose curve; in most records, active means well fitted curve in the direction sought with a large enough effect; inconclusive means small, poorly fitted or top-dose-only effect, or another doubt; inactive means no such curve, though single readings can be large; an effect the other way counts as inactive or inconclusive.

Key:
[1] = qHTS of pediatric cancer cell lines to identify multiple opportunities for drug repurposing: Primary screen for MG 63 (6-TG R) cells (AID 1347105); settings: MG 63 (6-TG R) viability, CellTiter-Glo, 48 h; series mostly up to 46 µM; further: on the % scale 0 is the no-effect control and ±100 the full control effect; nearly all actives have a fitted effect of over 50% in size
Method in brief: (§1)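 CRCs from 8- or 11-point titrations (lowest final 0.59 nM NPC, 0.78 nM MIPE). Cell viability: CellTiter-Glo after 48 h incubation, 15 min room-temperature development, luminescence imaging.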

[2] = qHTS of pediatric cancer cell lines to identify multiple opportunities for drug repurposing: Primary screen for control Hh wild type fibroblast cells (AID 1347106); settings: Hh wild-type fibroblast viability, CellTiter-Glo luminescence, 48 h; series mostly up to 46 µM;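 further: on the % scale 0 is the no-effect control and ±100 the full control effect; a drop in luminescence marks cytotoxicity and a rise apparent proliferation; nearly all actives have a fitted effect of over 55% in size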
Method in brief: (§2)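 Cells (500-1,000/well) in growth media were settled 5 h at 37 degrees C, then given compounds for 48 h. Viability was read as CellTiter-Glo luminescence. Primary runs used MIPE at 11 points (0.78 nM-46 µM) and NPC at 8 points (0.59 nM-46 µM); follow-ups used 11 points.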

[3] = qHTS of pediatric cancer cell lines to identify multiple opportunities for drug repurposing: Primary screen for Rh30 cells (AID 1347107); settings: Rh30 rhabdomyosarcoma viability, CellTiter-Glo luminescence, 48 h; series mostly up to 46 µM; further: on the % scale 0 is the no-effect control and ±100 the full control effect; nearly all actives have a fitted effect of over 75% in size
Method in brief: as §2

[4] = qHTS of pediatric cancer cell lines to identify multiple opportunities for drug repurposing: Primary screen for Rh41 cells (AID 1347108); settings: Rh41 rhabdomyosarcoma viability, CellTiter-Glo luminescence, 48 h; series mostly up to 46 µM;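 further: luminescence drop marks cytotoxic hits; nearly all actives have a fitted effect of over 70% in size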
Method in brief: as §1

[5] = qHTS of pediatric cancer cell lines to identify multiple opportunities for drug repurposing: Confirmatory screen for NB1643 cells (AID 1347109); settings: NB1643 neuroblastoma cell viability; series mostly up to 45.9 µM;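 further: plate controls were DMSO for no effect and bortezomib for full effect; nearly all actives have a fitted effect of over 45% in size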
Method in brief: as §2

[6] = qHTS of pediatric cancer cell lines to identify multiple opportunities for drug repurposing: Confirmatory screen for A673 cells (AID 1347110); settings: A673 Ewing sarcoma cell viability; series mostly up to 45.9 µM;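 further: cells exposed to compound for 48 h before the viability read; plate controls were DMSO neutral control for no effect and bortezomib positive control for full effect; nearly all actives have a fitted effect of over 65% in size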
Method in brief: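 Cells plated at 500-1,000/well were treated five hours later with multi-point dilutions up to 46 µM final. After two days, CellTiter-Glo was added and luminescence read.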

[7] = qHTS of pediatric cancer cell lines to identify multiple opportunities for drug repurposing: Confirmatory screen for SK-N-MC cells (AID 1347111); settings: SK-N-MC cell viability; series mostly up to 45.9 µM;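 further: cells exposed to compound for 48 h before the readout; plate controls were DMSO for no effect and bortezomib for full effect; nearly all actives have a fitted effect of over 70% in size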
Method in brief: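 Metabolically active cells were quantified by ATP-dependent luminescence (CellTiter-Glo, 15 min at room temperature) following 48 h treatment. Cells had been plated at 500-1,000 per well and settled for 5 h beforehand.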

[8] = qHTS of pediatric cancer cell lines to identify multiple opportunities for drug repurposing: Confirmatory screen for BT-12 cells (AID 1347112); settings: BT-12 rhabdoid tumor cells, viability; series mostly up to 45.9 µM; further: on the % scale 0 is the no-effect control and ±100 the full control effect; nearly all actives have a fitted effect of over 55% in size
Method in brief: as §2

[9] = qHTS of pediatric cancer cell lines to identify multiple opportunities for drug repurposing: Confirmatory screen for LAN-5 cells (AID 1347113); settings: LAN-5 neuroblastoma cell viability; series mostly up to 45.9 µM; further: nearly all actives have a fitted effect of over 65% in size
Method in brief: as §2

[10] = qHTS of pediatric cancer cell lines to identify multiple opportunities for drug repurposing: Confirmatory screen for DAOY cells (AID 1347114); settings: DAOY medulloblastoma cells viability, cytotoxicity qHTS; series mostly up to 45.9 µM; further: on the % scale 0 is the no-effect control and ±100 the full control effect; nearly all actives have a fitted effect of over 65% in size
Method in brief: (§3)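 Viability measured as metabolically active cells via CellTiter-Glo luminescence following 48 hours of compound exposure, 11-point dilutions in confirmatory testing. 500-1,000 cells/well plated 5 hours before dosing; controls were DMSO and 2.3 µM bortezomib.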

[11] = qHTS of pediatric cancer cell lines to identify multiple opportunities for drug repurposing: Confirmatory screen for NB-EBc1 cells (AID 1347115); settings: NB-EBc1 neuroblastoma cells, viability (cytotoxicity); series mostly up to 45.9 µM;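 further: cells exposed to compound for 48 h before the viability read; on the % scale 0 is the no-effect control and ±100 the full control effect; nearly all actives have a fitted effect of over 45% in size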
Method in brief: as §2

[12] = qHTS of pediatric cancer cell lines to identify multiple opportunities for drug repurposing: Confirmatory screen for SJ-GBM2 cells (AID 1347116); settings: SJ-GBM2 glioblastoma cells, viability; series mostly up to 45.9 µM;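 further: plate controls were DMSO for no effect and bortezomib for full effect; nearly all actives have a fitted effect of over 60% in size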
Method in brief: as §3

[13] = qHTS of pediatric cancer cell lines to identify multiple opportunities for drug repurposing: Confirmatory screen for BT-37 cells (AID 1347117); settings: BT-37 pediatric cancer cells, viability; series mostly up to 45.9 µM;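 further: plate controls were DMSO for no effect and bortezomib for full effect; nearly all actives have a fitted effect of over 55% in size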
Method in brief: as §2

[14] = qHTS of pediatric cancer cell lines to identify multiple opportunities for drug repurposing: Confirmatory screen for control Hh wild type fibroblast cells (AID 1347121); settings: viability qHTS; series mostly up to 45.9 µM;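 further: plate controls were DMSO for no effect and bortezomib for full effect; nearly all actives have a fitted effect of over 70% in size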
Method in brief: as §2

[15] = qHTS of pediatric cancer cell lines to identify multiple opportunities for drug repurposing: Confirmatory screen for Rh41 cells (AID 1347123); settings: Rh41 rhabdomyosarcoma cells, viability/cytotoxicity qHTS; series mostly up to 45.9 µM;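 further: 48 h compound exposure; plate controls were DMSO for no effect and bortezomib for full effect; nearly all actives have a fitted effect of over 60% in size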
Method in brief: as §2

[16] = qHTS of pediatric cancer cell lines to identify multiple opportunities for drug repurposing: Confirmatory screen for RD cells (AID 1347124); settings: RD rhabdomyosarcoma cell viability; series mostly up to 45.9 µM;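 further: cells exposed to compound for 48 h before viability readout; on the % scale 0 is the no-effect control and ±100 the full control effect; nearly all actives have a fitted effect of over 65% in size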
Method in brief: as §2

[17] = qHTS of pediatric cancer cell lines to identify multiple opportunities for drug repurposing: Confirmatory screen for Rh18 cells (AID 1347125); settings: Rh18 rhabdomyosarcoma cells, viability; series mostly up to 45.9 µM; further: on the % scale 0 is the no-effect control and ±100 the full control effect; nearly all actives have a fitted effect of over 55% in size
Method in brief: as §2

[18] = qHTS of pediatric cancer cell lines to identify multiple opportunities for drug repurposing: Confirmatory screen for Rh30 cells (AID 1347126); settings: Rh30 rhabdomyosarcoma cell viability; series mostly up to 45.9 µM
Method in brief: as §2

[19] = qHTS of pediatric cancer cell lines to identify multiple opportunities for drug repurposing: Confirmatory screen for U-2 OS cells (AID 1347122); settings: U-2 OS osteosarcoma cell viability; series mostly up to 45.9 µM; further: nearly all actives have a fitted effect of over 65% in size
Method in brief: as §2

[20] = qHTS of pediatric cancer cell lines to identify multiple opportunities for drug repurposing: Confirmatory screen for TC32 cells (AID 1347118); settings: TC32 Ewing sarcoma cells viability qHTS; series mostly up to 0.556 µM
Method in brief: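 TC32 cells, 500-1,000/well in growth medium, compound-treated 48 h at 37 °C; viability from CellTiter-Glo luminescence. Primary screen: MIPE 11-point (0.78 nM–46 µM final), NPC 8-point (0.59 nM–46 µM final); confirmatory at 11-point dilutions.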

CC(C)CCCC(C)N (stereo unspecified)
inactive: Potency [1] | Potency [2] | Potency [3] | Potency [4]

CC(=C(CCOC(=O)C(C)C)SSC(CCOC(=O)C(C)C)=C(C)N(C=O)Cc1cnc(C)nc1N)N(C=O)Cc1cnc(C)nc1N
inactive: Potency [1] | Potency [2] | Potency [3] | Potency [4]

O=C1C(CCS(=O)c2ccccc2)C(=O)N(c2ccccc2)N1c1ccccc1 (stereo unspecified)
inactive: Potency [1] | Potency [2] | Potency [3] | Potency [4]

Nc1nc(N)c(-c2ccccc2)s1
inactive: Potency [1] | Potency [2] | Potency [3] | Potency [4]

C[C@H]1[C@H]2CC[C@H]3[C@@H]4CC=C5C[C@@H](N(C)C)CC[C@]5(C)[C@H]4CC[C@]23CN1C
inactive: Potency [1] | Potency [2] | Potency [3] | Potency [4]

COc1cc(C(=O)NCc2ccc(OCCN(C)C)cc2)cc(OC)c1OC
inactive: Potency [1] | Potency [2] | Potency [3] | Potency [4]

O=C(Nc1cccc(C2=NCCN2)c1)Nc1cccc(C2=NCCN2)c1
inactive: Potency [1] | Potency [2] | Potency [3] | Potency [4]

OC(C#CCN1CCCC1)(c1ccccc1)c1ccccc1
inactive: Potency [1] | Potency [2] | Potency [3] | Potency [4]

Oc1ccccc1C=NCc1ccccc1
inactive: Potency [1] | Potency [2] | Potency [3] | Potency [4]

Cc1cc(C)cc(OCC2CNC(=O)O2)c1 (stereo unspecified)
inactive: Potency [1] | Potency [2] | Potency [3] | Potency [4]

COc1cc([C@H]2Oc3cc([C@H]4Oc5cc(O)cc(O)c5C(=O)[C@@H]4O)ccc3O[C@@H]2CO)ccc1O
inactive: Potency [1] | Potency [2] | Potency [3] | Potency [4]

CCC1NC(=O)c2cc(S(N)(=O)=O)c(Cl)cc2N1 (stereo unspecified)
inactive: Potency [1] | Potency [2] | Potency [3] | Potency [4]

CCC(CC)(CC(=O)Nc1cccc(/C=C/c2nc(C3CCC3)cs2)c1)C(=O)O
inactive: Potency [1] | Potency [2] | Potency [3] | Potency [4]

CC1=C(C(=O)O)N2C(=O)[C@@H](NC(=O)[C@H](N)c3ccccc3)[C@H]2SC1
inactive: Potency [1] | Potency [2] | Potency [3] | Potency [4]

C=CCN1CCc2nc(N)sc2CC1
inactive: Potency [1] | Potency [2] | Potency [3] | Potency [4]

Cc1cc(CC(=O)O)c(C)n1-c1ccc(Cl)cc1
inactive: Potency [1] | Potency [2] | Potency [3] | Potency [4]

CC(=O)NO
inactive: Potency [1] | Potency [2] | Potency [3] | Potency [4]

CCCN(CCc1cccs1)[C@H]1CCc2c(O)cccc2C1
inactive: Potency [1] | Potency [2] | Potency [3] | Potency [4]

CN1CCC(OC(c2ccccc2)c2ccccc2)CC1
inactive: Potency [1] | Potency [2] | Potency [3] | Potency [4]

COc1cc(N)c(Cl)cc1C(=O)NC1CCN(Cc2ccccc2)CC1
inactive: Potency [1] | Potency [2] | Potency [3] | Potency [4]

CC(=O)Nc1ncc([N+](=O)[O-])s1
inactive: Potency [1] | Potency [2] | Potency [3] | Potency [4]

O=C(O)C(Cc1cc(I)c(O)c(I)c1)c1ccccc1 (stereo unspecified)
inactive: Potency [1] | Potency [2] | Potency [3] | Potency [4]

COc1ccc(C(=O)c2ccccc2)c(O)c1
inactive: Potency [1] | Potency [2] | Potency [3] | Potency [4] | Potency [5] | Potency [6] | Potency [7] | Potency [8] | Potency [9] | Potency [10] | Potency [11] | Potency [12] | Potency [13] | Potency [14] | Potency [15] | Potency [16] | Potency [17] | Potency [18]

CNCCCCOc1ccccc1Cc1ccccc1
inactive: Potency [2] | Potency [3]

N/C(=N\N=C\c1ccc(Cl)cc1)N/N=C/c1ccc(Cl)cc1
inactive: Potency [2] | Potency [3] | Potency [4]

CCCCCCCC/C=C\CCCCCCCCN
inactive: Potency [2] | Potency [3] | Potency [4]

O=C(Nc1ccccc1)OCC(CN1CCCCC1)OC(=O)Nc1ccccc1 (stereo unspecified)
inactive: Potency [2] | Potency [3]

c1ccc(CC2=NCCN2)cc1
inactive: Potency [2] | Potency [3] | Potency [4]

O=C(O)CCC(=O)Nc1ccc(S(=O)(=O)Nc2nccs2)cc1
inactive: Potency [2] | Potency [3] | Potency [4]

CN1CCN(C2=Nc3cc(F)ccc3Cc3ccccc32)CC1
inactive: Potency [2] | Potency [3] | Potency [4]

Cc1ccc2c(Br)cc(Br)c(O)c2n1
inactive: Potency [2]

C=C[C@@]1(C)CC(=O)[C@]2(O)[C@@]3(C)[C@@H](O)CCC(C)(C)[C@@H]3[C@H](O)[C@H](OC(C)=O)[C@@]2(C)O1
inactive: Potency [1] | Potency [2] | Potency [3] | Potency [4] | Potency [5] | Potency [6] | Potency [9] | Potency [10] | Potency [11] | Potency [14] | Potency [19] | Potency [15]

CCN[C@@H]1C[C@H](N)[C@@H](OC2OC(CN)=CCC2N)[C@H](O)[C@H]1O[C@H]1OC[C@](C)(O)[C@H](NC)[C@H]1O (stereo partly specified)
inactive: activity change, negative = cytotoxic [1] -16.5% [at 0.597 µM] | activity change, negative = cytotoxic [2] 8.24% [at 0.597 µM] | activity change, negative = cytotoxic [3] 14.5% [at 0.597 µM] | activity change, negative = cytotoxic [4] 8.19% [at 0.597 µM] | activity change, negative = cytotoxic [5] 11.9% [at 0.556 µM] | activity change, negative = cytotoxic [7] -2.44% [at 0.556 µM] | activity change, negative = cytotoxic [8] -6.5% [at 0.556 µM] | activity change, negative = cytotoxic [10] 15.9% [at 0.556 µM] | activity change, negative = cytotoxic [11] -1.08% [at 0.556 µM] | activity change, negative = cytotoxic [12] 5.75% [at 0.556 µM] | activity change, negative = cytotoxic [13] 4.53% [at 0.556 µM] | Potency [20] | activity, negative = cytotoxic [14] 8.41% [at 0.556 µM] | outcome [19] inactive [at 0.556 µM] | activity change, negative = cytotoxic [15] 13.6% [at 0.556 µM] | activity change, negative = cytotoxic [16] 11.8% [at 0.556 µM] | activity change, negative = cytotoxic [17] 4.31% [at 0.556 µM] | activity change, negative = cytotoxic [18] 25.4% [at 0.556 µM]
